Among the data in PubChem BioAssay AID588519 (ICCB-Longwood Screening Facility, Harvard Medical School, 2011) are % elongation and z-score values, retold here.

In the assay the target is Genome polyprotein (Poliovirus type 1 (strain Mahoney)) (UniProt P03300). The assay can be described thus: inhibitors of poliovirus polymerase RNA elongation – biochemical, fluorescence polarization, total intensity, primary screen (AID 588519). For z-score: compound at 16.7 µg/mL. The settings on record: stronger effect = lower value; for % elongation: compound at 16.7 µg/mL; for z-score: measured here: FP z-score. (In general: Fluorescence polarisation rises when a labelled molecule tumbles more slowly, as on binding a larger partner.)
Sequence of Genome polyprotein (Poliovirus type 1 (strain Mahoney)) (P03300 1749-2209 limits assumed): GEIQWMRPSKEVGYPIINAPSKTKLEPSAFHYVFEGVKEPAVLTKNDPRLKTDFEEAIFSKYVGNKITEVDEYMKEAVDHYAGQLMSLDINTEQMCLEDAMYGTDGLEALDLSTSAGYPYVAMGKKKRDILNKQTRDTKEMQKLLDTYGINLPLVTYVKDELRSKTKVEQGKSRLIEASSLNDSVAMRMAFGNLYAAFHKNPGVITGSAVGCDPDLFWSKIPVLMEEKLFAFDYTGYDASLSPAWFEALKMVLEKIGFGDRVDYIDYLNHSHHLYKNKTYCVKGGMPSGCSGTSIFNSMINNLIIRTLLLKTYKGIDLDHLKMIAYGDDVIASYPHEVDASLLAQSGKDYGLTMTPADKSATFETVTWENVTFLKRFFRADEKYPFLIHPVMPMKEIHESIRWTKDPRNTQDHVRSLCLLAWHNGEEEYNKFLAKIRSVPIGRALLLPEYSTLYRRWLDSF

[1] abbreviates: measured here: total intensity read-out.

The campaign covered roughly 150,000 compounds. About 1,000 (0.67%) were called active. Cut-off read from the data, not from the text of the source: active = % elongation below about 90%; inactive = the rest, inconclusive results apart. For the sample, actives were picked, then their nearest neighbours and some compounds at random.

Turning to `CNC(=O)c1sc(NCc2ccccc2OC)nc1C`, the % elongation is 80% (active) and the z-score is -3.1. Also, under setting [1], the % elongation stood at 89%.

Turning to `O=C(O)CCCN1C(=O)/C(=C2\SC(=S)N(CCCC(=O)O)C2=O)SC1=S`, the % elongation is 88% (active) and the z-score is -4.7. Moreover, under setting [1], the % elongation was determined as 86%.

Regarding `CCOc1ccccc1NC(=O)Cn1c2ncccc2c(=O)n1-c1ccc(C)c(C)c1`, the % elongation is 107% (inactive) and the z-score is 0. Besides, the % elongation under setting [1] amounted to 105%.

Turning to `CS(=O)(=O)c1nc2ccccc2[nH]1`, the % elongation is 104% (inactive) and the z-score was 0.4. Further, the % elongation under setting [1] came to 107%.

Consider `CCOC(=O)C(C(=O)c1ccccc1)C1(O)C(=O)c2ccccc2C1=O` (stereo not drawn), for which the % elongation was 46% (active) and the z-score is -6.9. The % elongation under setting [1] amounted to 56%.

In the case of `CCCCCC(=O)Nc1cc(-c2nc3cc(C)cc(C)c3o2)ccc1C`, the % elongation was 103% (inactive) and the z-score came out at 0.3. The % elongation under setting [1] was determined as 102%.

Turning to `N#Cc1c(N)n(Cc2ccc(Cl)cc2)c2nc3ccccc3nc12`, the % elongation was 75% (active) and the z-score was -4.3. Also, the % elongation under setting [1] was determined as 85%.

For the compound `O=C(CSC(=S)N1CCCC1)Nc1ccccc1OC(F)F`, the % elongation was 105% (inactive) and the z-score was found to be 0.5. Moreover, the % elongation under setting [1] came out at 104%.

With `CCc1nc(NCc2ccccc2)c(C#N)c2c1COC(C)(C)C2`, the % elongation is 107% (inactive) and the z-score is 0.4. Moreover, the % elongation under setting [1] was determined as 112%.

As to `O=C(Oc1ccc(Br)cc1)c1ccco1`, the % elongation was 101% (inactive) and the z-score amounted to -0.3. The % elongation under setting [1] stood at 105%.

Take `O=C(CSc1nnnn1-c1ccccc1)NCCC12CC3CC(CC(C3)C1)C2`: the % elongation was 102% (inactive) and the z-score is -0.1. Also, under setting [1], the % elongation was determined as 107%.

Take `COCCNC(=O)N1c2ccccc2Sc2ccccc21`: the % elongation is 103% (inactive) and the z-score came to 0.4. Further, the % elongation under setting [1] was determined as 100%.

As to `CCCCOC(=O)Nc1nccs1`, the % elongation is 100% (inactive) and the z-score worked out at -0.4. Further, under setting [1], the % elongation came to 99%.

Turning to `NCC1OC(OC2C(N)CC(N)C(O)C2O[C@@H]2O[C@H](CO)[C@H](O)C2O)C(N)C(O)C1O` (stereo partly drawn), the % elongation is 99% (inactive) and the z-score was -0.1. Further, the % elongation under setting [1] came to 103%.

Regarding `Nc1nnc(-c2ccc(Cn3c(-c4cncs4)nc4ccccc43)cc2)s1`, the % elongation is 63% (active) and the z-score was -5.6. Under setting [1], the % elongation came to 75%.

Regarding `CCn1c(SCc2cc(=O)oc3cc(NC(C)=O)ccc23)nnc1-c1ccccc1`, the % elongation is 100% (inactive) and the z-score came to -0.5. For the same compound, under setting [1], the % elongation came to 111%.

Turning to `O=C(c1ccccc1)N1CCN(c2cccc(Cl)c2)CC1`, the % elongation is 100% (inactive) and the z-score amounted to -0.3. Moreover, the % elongation under setting [1] was determined as 95%.

Turning to `NC[C@@H]1O[C@H](O[C@@H]2[C@@H](CO)OC(O[C@@H]3[C@@H](O)[C@H](N)C[C@H](N)[C@H]3OC3O[C@H](CN)[C@@H](O)[C@H](O)[C@H]3N)[C@@H]2O)[C@H](N)[C@@H](O)[C@@H]1O` (stereo partly drawn), the % elongation is 87% (active) and the z-score was -1.4. The % elongation under setting [1] turned out to be 78%.

Take `COC(=O)CSc1nnc2c(n1)[nH]c1ccccc12`: the % elongation was 102% (inactive) and the z-score was 0.2. In addition, the % elongation under setting [1] was found to be 108%.

Regarding `O=C1CCCCCN1Cc1nnc(SCN2C(=O)c3ccccc3C2=O)n1-c1ccccn1`, the % elongation was 106% (inactive) and the z-score is 0.4. Also, the % elongation under setting [1] is 100%.

Regarding `Sc1ccc2ccccc2c1`, the % elongation was 90% (active) and the z-score was -1.5. For the same compound, the % elongation under setting [1] turned out to be 91%.

As for `CC(=O)OC[C@H]1O[C@@H](NC(=S)NN)[C@H](OC(C)=O)[C@@H](OC(C)=O)[C@@H]1OC(C)=O`, the % elongation is 103% (inactive) and the z-score was 0.3. For the same compound, the % elongation under setting [1] was 96%.

`O=C(CCc1nc(CN2CCN(S(=O)(=O)c3ccc(F)cc3)CC2)no1)N1CCCCC1`: the % elongation was 109% (inactive) and the z-score worked out at 0.3. In addition, under setting [1], the % elongation came to 112%.

For the compound `CS(=O)(=O)Nc1ccc2c(c1)COC2=O`, the % elongation is 102% (inactive) and the z-score was 0. For the same compound, the % elongation under setting [1] worked out at 102%.

`O=C1c2ccccc2C(=O)C1c1ccc2ccccc2c1`: the % elongation is 93% (inactive) and the z-score came to -1.3. The % elongation under setting [1] was determined as 92%.

For `COc1ccc(S(=O)(=O)NCCSc2nnnn2-c2ccccc2)cc1`, the % elongation was 75% (active) and the z-score was -7.9. For the same compound, under setting [1], the % elongation was 73%.

With `O=C(NCc1ccco1)c1cc(Cl)cc(Cl)c1`, the % elongation was 99% (inactive) and the z-score is -0.7. The % elongation under setting [1] turned out to be 104%.

For `N#Cc1cnn(-c2nc3ccccc3[nH]2)c1N`, the % elongation was 105% (inactive) and the z-score was found to be 0.3. The % elongation under setting [1] turned out to be 104%.

For the compound `CC(C)(C)NC(=O)C1CCN(S(=O)(=O)c2ccccc2)CC1`, the % elongation is 101% (inactive) and the z-score amounted to 0.1. Also, the % elongation under setting [1] stood at 103%.

Regarding `CCOC(=O)c1c(N)sc2c1CCCS2`, the % elongation was 64% (active) and the z-score was -3.9. The % elongation under setting [1] was 74%.

Take `O=C(CSc1nc2c(c(=O)[nH]1)CN(Cc1ccc3c(c1)OCO3)CC2)Nc1cc(F)ccc1F`: the % elongation is 108% (inactive) and the z-score is 0. Moreover, the % elongation under setting [1] worked out at 107%.

As for `Cc1ccc2nc(-c3ccccn3)cc(C(=O)O)c2c1`, the % elongation was 103% (inactive) and the z-score was 0.8. For the same compound, under setting [1], the % elongation came to 100%.

On to `C=CCn1ccc2c(OCC(=O)c3ccccc3)cccc2c1=O`, for which the % elongation is 104% (inactive) and the z-score amounted to 0.6. Besides, the % elongation under setting [1] was 101%.

Regarding `Cc1c(S(=O)(=O)O)oc2c1C(=O)C(=O)c1c-2ccc2c1CCCC2(C)C`, the % elongation is 87% (active) and the z-score was -1.4. For the same compound, the % elongation under setting [1] came to 88%.

As to `COC(=O)c1sc(C)cc1OC(=O)c1ccc(OC)cc1`, the % elongation was 99% (inactive) and the z-score was -0.2. The % elongation under setting [1] worked out at 100%.

Regarding `Cc1ccc(NC(=O)CC(=O)Nc2ccc(C)cc2)cc1`, the % elongation is 106% (inactive) and the z-score was 0.3. Further, under setting [1], the % elongation was determined as 102%.
